From PubChem
Compounds with a hit are over-represented: about 1.1% of the library has one in this group of screens.
DUSP3 inh: DUSP3 (human) phosphatase inhibition | P51452 | recombinant VHR phosphatase, pNPP absorbance | inhibition, % at 13.3 µM | 0.52% of 290,000 active | AID 1654; in the data active means inhibition above about 50%
BJeLR lethal: kills HRASV12-expressing BJeLR cells; BJeLR (HRASV12) viability, CellTiter-Glo ATP luminescence, 48 h; inhibition, % (no concentration beside the values); 0.17% of 300,000 active; in the data active means inhibition above about 50%
PrPC TRFRET: inhibitors of human cell surface prion protein PrPC; TR-FRET read-out; 0.43% of 370,000 active; P04156; inhibition, % at 13.8 µM; in the data active means inhibition above about 24%; further: 0% = median of the test wells and 100% = reference compound wells
SARS 3CLpro inh: SARS-CoV 3CLpro protease inhibition; P0C6X7; recombinant SARS-CoV 3CLpro, quenched FRET peptide cleavage; inhibition, % at 6 µM; 0.14% of 290,000 active; AID 1706; in the data active means inhibition above about 12%
PrPC TRFRET cf: confirmation of inhibitors of cell surface human prion protein; shares compounds with PrPC TRFRET; 65% of 1,500 active; inhibition, % at 13.8 µM; cell surface PrPC level, TR-FRET; in the data active means inhibition above about 25%
LD9 cytotox: LD9 cell cytotoxicity, PrPc inhibitor counter-screen | shares compounds with PrPC TRFRET | LD9 cells cytotoxicity, luminescence viability | inhibition, % at 13.8 µM | 29% of 1,500 active; in the data active means inhibition above about 9.5%
Numbers without * were called inactive; . = not tested or not shown.

SMILES | DUSP3 inh | BJeLR lethal | PrPC TRFRET | SARS 3CLpro inh | PrPC TRFRET cf | LD9 cytotox
COc1cc(NC2CCCCC2O)c2nc(-c3ccc(Cl)cc3)ccc2c1 (stereo unspecified) | 31.6 | 4.6 | 38.8* | 0.2 | 6.5 | -2.3
c1ccc2sc(Nc3nc4cc5c(cc4s3)OCO5)nc2c1 | 2.6 | -2.4 | 80.4* | -2.6 | 63.3* | -1.4
c1ccc(Cn2ccnc2C2OCCO2)cc1 | . | . | 11.3 | . | . | .
CCOc1ccc(C(=O)C(C)OC(=O)c2nc(Cl)ccc2Cl)cc1 (stereo unspecified) | . | 1.7 | -1.4 | . | . | .
COC(=O)C1=C(C)N(Cc2ccc(C(F)(F)F)cc2)C(=NCc2ccc(C(F)(F)F)cc2)NC1c1ccccc1C(F)(F)F (stereo unspecified) | . | . | 14.1 | . | . | .
Cc1cc(O)cc(O)c1/C=N/NC(=O)c1ccc2c(c1)OCCO2 | . | . | 31.9* | . | 24.6* | 21.5*
COc1ccc(CC2C(=O)NC(C)C(=O)N(C)C3C(=O)N(C)C(Cc4ccc(O)c(c4)Oc4ccc(cc4)C3O)C(=O)NC(C)C(=O)NC(C)C(=O)N2C)cc1 (stereo unspecified) | . | . | 87.2* | . | 94.9* | 38.2*
Cc1ccc([C@H]2C[C@H](n3cc(COC(=O)c4ccccc4)nn3)[C@@H](O)CN2C(=O)c2cccs2)cc1 | . | . | -6.3 | . | . | .
COc1ccc(/C=C/C(=O)Nc2ccc(-n3nncc3-c3ccc(OC)c(OC)c3)cc2)cc1OC | -14.1 | 0.6 | 24.8* | 1.5 | 28.0* | 9.9*
COc1ccc2c(c1)[C@H]1[C@H](CO2)[C@H](c2ccccc2)[C@]2(C)C(=O)Nc3ccc(C)cc3C(=O)N12 | . | . | 16.1 | . | . | .
CCOC(=O)C1(C)CCCN1C(=O)c1ccc(OC)c(F)c1 (stereo unspecified) | . | . | -3.4 | . | . | .
O=C(NCCCl)NNc1c(Cl)cc(Cl)cc1Cl | -8.7 | 1.4 | -2.2 | -0.1 | . | .
N#CCC(=O)Nc1ccc(C(=O)OCC(=O)N2CCN(C(=O)c3ccco3)CC2)cc1 | . | . | -3.4 | . | . | .
CC(CCN1CCC(C(O)(c2ccccc2)c2ccccc2)CC1)Oc1cccc(Br)c1 (stereo unspecified) | . | . | -14.0 | . | . | .
CCCN(C(=O)C(=O)Nc1ccc2nc3n(c(=O)c2c1)CCCCC3)c1ccc(OCC)cc1 | -3.6 | -7.4 | 30.8* | 0.7 | 11.6 | -1.7
CC(C)(O)/C=C/C(=O)C(C)(O)C1C(O)CC2(C)C3CC=C4C(C=C(O)C(=O)C4(C)C)C3(C)C(=O)CC12C (stereo unspecified) | . | . | 34.5* | . | 32.7* | 13.5*
CCOc1ccc(C2C(C#N)=C(N)SC(N)=C2C#N)cc1OCC | 35.8 | -5.7 | 26.9* | . | 72.5* | 0.8
O=C(NCc1ccccc1)c1cccc(NC(=O)C2CCCC2)c1 | . | . | 6.2 | . | . | .
CC1CC(C)(O)CC(C(O)CC2CC(=O)NC(=O)C2)C1=O (stereo unspecified) | . | . | 82.6* | . | 97.2* | 36.3*
O=C(Cc1ccccc1Cl)N/N=C/c1cccnc1 | 18.5 | -8.9 | -2.9 | -3.2 | . | .
Cc1nc2c(Cl)cccc2c2c1CC(CBr)O2 (stereo unspecified) | 16.1 | -19.1 | 11.4 | 4.5 | . | .
Cc1cc(=O)oc2cc(OC(=O)c3ccccc3)ccc12 | 7.4 | 2.8 | -3.0 | 4.6 | . | .
O=C(O)CSc1ncnc2scc(-c3ccccc3)c12 | -2.5 | 6.6 | 48.1* | 1.4 | 71.7* | -8.0
Cc1nn(Cc2ccc(Cl)cc2)c(C)c1NC(=O)c1cc(-c2ccco2)on1 | -4.3 | 1.5 | 32.4* | 3.1 | 31.2* | 4.1
CCc1nc2c(OCc3cccc(Cl)c3)cccn2c1N(C)C(=O)Nc1ccccc1OC | . | . | 15.1 | . | . | .
SMILES | DUSP3 inh | BJeLR lethal | PrPC TRFRET | SARS 3CLpro inh | PrPC TRFRET cf | LD9 cytotox
CCCCCCCCN1C(=O)[C@H](CC(=O)NCCCN2CCCC2=O)C[C@@]2(C(=O)OC)CC(C)(C)CC=C12 | . | . | 6.0 | . | . | .
COC(=O)/C=C/S(=O)(=O)c1ccc(NC(C)=O)cc1 | 32.7 | 0.3 | 76.7* | -1.0 | -1.1 | 93.8*
COc1ccc(/C=C/C(=O)Nc2c(C(=O)O)[nH]c3ccccc23)cc1OC | 13.6 | -1.3 | -1.8 | 1.8 | . | .
Cc1ccc(-c2ccc3c(c2)S(=O)(=O)c2ccccc2C3=O)cc1 | . | 4.1 | . | . | . | .
Oc1ccc(CN2CCc3ccccc3C2)c2cccnc12 | 4.8 | 12.5 | 27.4* | -4.8 | 34.6* | 28.1*
Cc1ccc(C(=O)CSc2nc(C(C)C)nc3ccccc23)cc1 | 15.1 | 14.4 | 8.5 | 0.0 | . | .
c1csc(CNc2nc(NCC3CCCCC3)c3sccc3n2)c1 | . | . | 26.1* | . | 25.8* | 13.8*
O=C(O)/C(=C\c1ccccc1OC(F)F)c1ccc(-c2ccccc2)cc1 | -3.8 | -6.3 | -0.5 | 3.7 | . | .
Cc1cccc(C)c1NC(=O)C(c1ccccc1F)n1c(=O)c(-c2ccccc2)nc2ccccc21 (stereo unspecified) | . | . | 7.4 | . | . | .
CC1CCc2cc(F)cc3c(O)c(C(=O)NCC4CCCO4)c(=O)n1c23 (stereo unspecified) | 4.7 | -7.6 | 31.2* | -1.0 | 40.0* | -4.6
N/C(=N\OC(=O)COc1ccc2ccccc2c1Br)c1ccccn1 | 20.8 | 5.3 | 58.9* | 5.5 | 83.8* | -1.5
